From the supplement of paper PMC3545927
Some of the results follow. How many sequences the whole screen found active is unknown.

Molecular target: furin, P09958
Test: furin cleavage Z-score vs untreated control; higher = more cleavage, active = 3.5 or more, inactive = 1 or less, 8 variable residues between constant flanks
Summary of the method: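 Furin-free reactions served as the baseline for the cleavage Z-score, which is the log read count lowess-adjusted and scaled by median absolute deviation. Counts came from released DNA, adapter-tagged by PCR and sequenced. Purified furin had cut 8-mer peptides fused to a cDNA oligonucleotide on magnetic beads during 7.5, 15 or 30 min at 1:10 enzyme:substrate.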
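Further: purified furin at 1:10 enzyme:substrate in 50 mM HEPES pH 7.5.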

furin, P09958, sequence (P09958 whole entry): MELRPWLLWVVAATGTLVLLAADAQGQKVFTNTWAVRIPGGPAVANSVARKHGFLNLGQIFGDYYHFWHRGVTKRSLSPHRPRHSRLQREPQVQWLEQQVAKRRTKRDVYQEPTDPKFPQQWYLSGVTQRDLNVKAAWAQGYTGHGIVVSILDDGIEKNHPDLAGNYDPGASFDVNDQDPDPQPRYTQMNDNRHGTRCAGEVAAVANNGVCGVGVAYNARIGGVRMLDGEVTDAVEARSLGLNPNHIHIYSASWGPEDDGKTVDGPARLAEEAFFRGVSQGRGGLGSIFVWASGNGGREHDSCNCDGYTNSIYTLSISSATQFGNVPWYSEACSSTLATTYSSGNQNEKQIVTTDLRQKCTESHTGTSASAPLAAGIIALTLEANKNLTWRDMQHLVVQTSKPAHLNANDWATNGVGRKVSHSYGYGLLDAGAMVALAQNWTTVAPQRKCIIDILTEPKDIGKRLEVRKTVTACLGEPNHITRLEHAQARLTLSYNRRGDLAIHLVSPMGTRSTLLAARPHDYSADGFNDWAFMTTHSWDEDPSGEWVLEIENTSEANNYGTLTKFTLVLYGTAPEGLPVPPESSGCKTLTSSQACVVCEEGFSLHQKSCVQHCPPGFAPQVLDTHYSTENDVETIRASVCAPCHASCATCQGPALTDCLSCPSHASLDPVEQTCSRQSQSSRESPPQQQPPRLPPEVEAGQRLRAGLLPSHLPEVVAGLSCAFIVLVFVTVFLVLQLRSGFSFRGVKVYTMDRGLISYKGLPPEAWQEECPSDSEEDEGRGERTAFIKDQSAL

| Sequence | furin cleavage Z-score (7.5 min) | furin cleavage Z-score (15 min) | furin cleavage Z-score (30 min) |
| --- | --- | --- | --- |
| CANLLSVEEAAGNASASA [HC1411] | 1.03 | -1.37 (inactive) | 1.04 |
| CARKGRSQSVAGNASASA [FS-2688] | 0.447 (inactive) | 1.69 | 2.28 |
| CARKRRPYGSAGNASASA [FS-1960] | -0.105 (inactive) | 0.526 (inactive) | -2 (inactive) |
| CARKNRSTASAGNASASA [FS-3159] | 4.98 (active) | 6.48 (active) | 5.71 (active) |
| CARKGRSYGSAGNASASA [FS-1902] | 2.38 | 4.19 (active) | 3.35 |
| CARKNRSFYAAGNASASA [FS-3222] | -0.489 (inactive) | 0.152 (inactive) | -1.6 (inactive) |
| CARKNRSQIVAGNASASA [FS-1731] | 0.382 (inactive) | 1.89 | 1.82 |
| CAESVTSTWVAGNASASA [HC2177] | 0.711 (inactive) | -0.0286 (inactive) | -0.582 (inactive) |
| CASCLWMMLLAGNASASA [HC527] | 0.0621 (inactive) | -0.464 (inactive) | 0.433 (inactive) |
| CAHYQDVLKEAGNASASA [HC1402] | -0.724 (inactive) | -0.493 (inactive) | 0.655 (inactive) |
| CALSRRRVRCAGNASASA [FS-1543] | 10.2 (active) | 7.81 (active) | 8.22 (active) |
| CAYGAKDVRCAGNASASA [HC1422] | -0.0596 (inactive) | 0.548 (inactive) | 0.765 (inactive) |
| CAQRQRSVRCAGNASASA [FS-481] | 1.64 | 0.494 (inactive) | 0.731 (inactive) |
| CALRERPVRCAGNASASA [FS-458] | 2.04 | 2.12 | 4.39 (active) |
| CAINRRTGRPAGNASASA [FS-34] | -0.402 (inactive) | -1.89 (inactive) | -1.13 (inactive) |
| CAQRSRQVRCAGNASASA [FS-482] | 0.775 (inactive) | 0.292 (inactive) | 1.12 |
| CAIRRRTQRCAGNASASA [FS-933] | 7.07 (active) | 6.92 (active) | 6.54 (active) |
| CATTPCSASWAGNASASA [HC1883] | -0.499 (inactive) | 0.682 (inactive) | -0.342 (inactive) |
| CAVVGCSMSYAGNASASA [HC2036] | 1.64 | -0.0657 (inactive) | 1.23 |
| CASTPCSGSWAGNASASA [HC1837] | -0.691 (inactive) | -0.464 (inactive) | -0.623 (inactive) |
| CARPRRSLALAGNASASA [FS-2504] | 7.93 (active) | 10.2 (active) | 8.84 (active) |
| CARPRRVIARAGNASASA [FS-2746] | 0.722 (inactive) | 0.121 (inactive) | 1.35 |

| Sequence | furin cleavage Z-score (7.5 min) | furin cleavage Z-score (15 min) | furin cleavage Z-score (30 min) |
| --- | --- | --- | --- |
| CARPRRELSLAGNASASA [FS-2501] | 9.83 (active) | 9.15 (active) | 8.79 (active) |
| CARRARSPHDAGNASASA [FS-1834] | 8.36 (active) | 9.74 (active) | 9.02 (active) |
| CARPWKSVALAGNASASA [FS-1765] | 1.43 | 0.873 (inactive) | -0.932 (inactive) |
| CARRARSWAEAGNASASA [FS-1772] | 0.748 (inactive) | 2.17 | 4.73 (active) |
| CARRARSSVCAGNASASA [FS-2771] | -0.135 (inactive) | 0.0716 (inactive) | 2.53 |
| CARRARAVHDAGNASASA [FS-2769] | 0.991 (inactive) | 0.269 (inactive) | 0.722 (inactive) |
| CALAVFGPLWAGNASASA [HC607] | 0.672 (inactive) | 0.344 (inactive) | 1.61 |
| CALPGCSFSIAGNASASA [HC245] | -0.725 (inactive) | 0.0221 (inactive) | 1.53 |
| CAEVVTSTWEAGNASASA [HC2252] | 1.19 | 1.24 | -0.113 (inactive) |
| CATTPCSGSKAGNASASA [HC1934] | -0.794 (inactive) | 0.477 (inactive) | -0.455 (inactive) |
| CASTGLYHVTAGNASASA [HC259] | 1.56 | 0.496 (inactive) | -0.862 (inactive) |
| CAMEECSQLLAGNASASA [HC1745] | 0.641 (inactive) | 1.59 | 1.09 |
| CANTRPPLGNAGNASASA [HC431] | -0.78 (inactive) | -0.196 (inactive) | 0.451 (inactive) |
| CAYLEVVTSTAGNASASA [HC2269] | 1.41 | 0.163 (inactive) | 0.356 (inactive) |
| CARRGRSRSRAGNASASA [FS-2774] | -0.725 (inactive) | -0.261 (inactive) | -0.331 (inactive) |
| CARRARFLHEAGNASASA [FS-2177] | 0.34 (inactive) | 2.97 | 5.38 (active) |
| CARRARVVHMAGNASASA [FS-2772] | -0.133 (inactive) | -2.18 (inactive) | -0.247 (inactive) |
| CARPQRSACHAGNASASA [FS-1832] | -0.244 (inactive) | 1.03 | 2.47 |
| CARRGRFKGLAGNASASA [FS-2773] | -2.35 (inactive) | 0.257 (inactive) | -0.0126 (inactive) |
| CARRGREILLAGNASASA [HC663] | 2.14 | 3.52 (active) | 5.12 (active) |
| CARPRRETCHAGNASASA [FS-2358] | 7.06 (active) | 6.02 (active) | 6.63 (active) |
| CARRARSLALAGNASASA [FS-2770] | 4.92 (active) | 6.9 (active) | 6.89 (active) |
